The text below walks through data of article PMC11006913.

Experiment in all cases: PBM; 200 nM protein, PBS
Common to all, as to conditions: dsDNA, one strand shown

The target in experiment [1] is HOXD13 (Homo sapiens, UniProt P35453 263-343, T313R).
In experiment [2] the target is HOXD13 (Homo sapiens, UniProt P35453 263-343).
For experiment [3], the target named is HOXD13 (Homo sapiens, UniProt P35453 263-343, T313A).
Chain of HOXD13 (Homo sapiens, UniProt P35453 263-343, T313A) (P35453 263-343 T313A): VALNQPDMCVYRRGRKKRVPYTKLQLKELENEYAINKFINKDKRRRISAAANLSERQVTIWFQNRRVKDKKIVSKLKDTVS

Chain of HOXD13 (Homo sapiens, UniProt P35453 263-343) (P35453 263-343): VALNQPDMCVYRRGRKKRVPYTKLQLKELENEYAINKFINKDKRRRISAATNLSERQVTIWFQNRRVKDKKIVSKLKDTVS
Chain of HOXD13 (Homo sapiens, UniProt P35453 263-343, T313R) (P35453 263-343 T313R): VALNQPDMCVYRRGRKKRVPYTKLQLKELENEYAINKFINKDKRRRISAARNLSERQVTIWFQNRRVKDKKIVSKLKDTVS

Consider GCCACGGA, for which the binding signal is 9.56 upbm affinity estimate (log intensity, higher = more binding, comparable within an allelic series) in the experiment with HOXD13 [1]; 9.61 upbm affinity estimate (log intensity, higher = more binding, comparable within an allelic series) in the experiment with HOXD13 [2]; 9.69 upbm affinity estimate (log intensity, higher = more binding, comparable within an allelic series) with HOXD13 [3].
As for GGGCCGGA, the binding signal with HOXD13 [1] was 9.43 upbm affinity estimate (log intensity, higher = more binding, comparable within an allelic series); with HOXD13 [2], 9.41 upbm affinity estimate (log intensity, higher = more binding, comparable within an allelic series); with HOXD13 [3], 9.47 upbm affinity estimate (log intensity, higher = more binding, comparable within an allelic series).
For the sequence GCTGCGCA, the binding signal in the experiment with HOXD13 [1] was 9.55 upbm affinity estimate (log intensity, higher = more binding, comparable within an allelic series); in the experiment with HOXD13 [2] it was 9.53 upbm affinity estimate (log intensity, higher = more binding, comparable within an allelic series); with HOXD13 [3], 9.77 upbm affinity estimate (log intensity, higher = more binding, comparable within an allelic series).
With GGAGCAAC, the binding signal with HOXD13 [1] is 9.51 upbm affinity estimate (log intensity, higher = more binding, comparable within an allelic series); with HOXD13 [2], 9.53 upbm affinity estimate (log intensity, higher = more binding, comparable within an allelic series); with HOXD13 [3] it was 9.56 upbm affinity estimate (log intensity, higher = more binding, comparable within an allelic series).
As to CTTGTTAA, the binding signal is 10.6 upbm affinity estimate (log intensity, higher = more binding, comparable within an allelic series) with HOXD13 [1]; 11.8 upbm affinity estimate (log intensity, higher = more binding, comparable within an allelic series) in the experiment with HOXD13 [2]; 11.7 upbm affinity estimate (log intensity, higher = more binding, comparable within an allelic series) with HOXD13 [3].
As for TCGGCCCA, the binding signal with HOXD13 [1] is 9.58 upbm affinity estimate (log intensity, higher = more binding, comparable within an allelic series); with HOXD13 [2], 9.62 upbm affinity estimate (log intensity, higher = more binding, comparable within an allelic series); in the experiment with HOXD13 [3], 9.55 upbm affinity estimate (log intensity, higher = more binding, comparable within an allelic series).
On to CACCGGTG, for which the binding signal was 9.69 upbm affinity estimate (log intensity, higher = more binding, comparable within an allelic series) with HOXD13 [1]; 9.58 upbm affinity estimate (log intensity, higher = more binding, comparable within an allelic series) with HOXD13 [2]; 9.72 upbm affinity estimate (log intensity, higher = more binding, comparable within an allelic series) with HOXD13 [3].
As to CAGCGGGG, the binding signal in the experiment with HOXD13 [1] was 9.37 upbm affinity estimate (log intensity, higher = more binding, comparable within an allelic series); with HOXD13 [2], 9.58 upbm affinity estimate (log intensity, higher = more binding, comparable within an allelic series); with HOXD13 [3] it was 9.58 upbm affinity estimate (log intensity, higher = more binding, comparable within an allelic series).
Consider CTAGTAAA, for which the binding signal was 10.8 upbm affinity estimate (log intensity, higher = more binding, comparable within an allelic series) with HOXD13 [1]; 11.9 upbm affinity estimate (log intensity, higher = more binding, comparable within an allelic series) with HOXD13 [2]; 11.8 upbm affinity estimate (log intensity, higher = more binding, comparable within an allelic series) with HOXD13 [3].
AATAAACC: the binding signal with HOXD13 [1] was 10.6 upbm affinity estimate (log intensity, higher = more binding, comparable within an allelic series); in the experiment with HOXD13 [2], 11.8 upbm affinity estimate (log intensity, higher = more binding, comparable within an allelic series); in the experiment with HOXD13 [3], 11.6 upbm affinity estimate (log intensity, higher = more binding, comparable within an allelic series).
As for ACCAGGGG, the binding signal is 9.62 upbm affinity estimate (log intensity, higher = more binding, comparable within an allelic series) with HOXD13 [1]; 9.61 upbm affinity estimate (log intensity, higher = more binding, comparable within an allelic series) with HOXD13 [2]; 9.9 upbm affinity estimate (log intensity, higher = more binding, comparable within an allelic series) with HOXD13 [3].
Take CATCGGGC: the binding signal is 9.55 upbm affinity estimate (log intensity, higher = more binding, comparable within an allelic series) with HOXD13 [1]; 9.52 upbm affinity estimate (log intensity, higher = more binding, comparable within an allelic series) with HOXD13 [2]; 9.62 upbm affinity estimate (log intensity, higher = more binding, comparable within an allelic series) with HOXD13 [3].
With ATATAAAC, the binding signal is 10.8 upbm affinity estimate (log intensity, higher = more binding, comparable within an allelic series) in the experiment with HOXD13 [1]; 11.8 upbm affinity estimate (log intensity, higher = more binding, comparable within an allelic series) with HOXD13 [2]; 11.5 upbm affinity estimate (log intensity, higher = more binding, comparable within an allelic series) with HOXD13 [3].
In the case of CATATAAA, the binding signal was 10.9 upbm affinity estimate (log intensity, higher = more binding, comparable within an allelic series) with HOXD13 [1]; 12.1 upbm affinity estimate (log intensity, higher = more binding, comparable within an allelic series) with HOXD13 [2]; 11.9 upbm affinity estimate (log intensity, higher = more binding, comparable within an allelic series) in the experiment with HOXD13 [3].
GCTCGTAA: the binding signal in the experiment with HOXD13 [1] is 10.6 upbm affinity estimate (log intensity, higher = more binding, comparable within an allelic series); with HOXD13 [2], 11.9 upbm affinity estimate (log intensity, higher = more binding, comparable within an allelic series); with HOXD13 [3] it was 11.7 upbm affinity estimate (log intensity, higher = more binding, comparable within an allelic series).
Turning to CATGTATA, the binding signal is 10.3 upbm affinity estimate (log intensity, higher = more binding, comparable within an allelic series) with HOXD13 [1]; 10.8 upbm affinity estimate (log intensity, higher = more binding, comparable within an allelic series) in the experiment with HOXD13 [2]; 11 upbm affinity estimate (log intensity, higher = more binding, comparable within an allelic series) in the experiment with HOXD13 [3].
As for ATTACGAG, the binding signal in the experiment with HOXD13 [1] was 10.5 upbm affinity estimate (log intensity, higher = more binding, comparable within an allelic series); with HOXD13 [2], 11.7 upbm affinity estimate (log intensity, higher = more binding, comparable within an allelic series); with HOXD13 [3] it was 11.4 upbm affinity estimate (log intensity, higher = more binding, comparable within an allelic series).
On to AGGGGGGA, for which the binding signal in the experiment with HOXD13 [1] was 9.23 upbm affinity estimate (log intensity, higher = more binding, comparable within an allelic series); with HOXD13 [2], 9.47 upbm affinity estimate (log intensity, higher = more binding, comparable within an allelic series); with HOXD13 [3] it was 9.55 upbm affinity estimate (log intensity, higher = more binding, comparable within an allelic series).
CCCGCCCC: the binding signal with HOXD13 [1] was 9.6 upbm affinity estimate (log intensity, higher = more binding, comparable within an allelic series); with HOXD13 [2] it was 9.54 upbm affinity estimate (log intensity, higher = more binding, comparable within an allelic series); with HOXD13 [3], 9.7 upbm affinity estimate (log intensity, higher = more binding, comparable within an allelic series).
Turning to CGAAGGCG, the binding signal is 9.52 upbm affinity estimate (log intensity, higher = more binding, comparable within an allelic series) in the experiment with HOXD13 [1]; 9.45 upbm affinity estimate (log intensity, higher = more binding, comparable within an allelic series) with HOXD13 [2]; 9.53 upbm affinity estimate (log intensity, higher = more binding, comparable within an allelic series) with HOXD13 [3].
For the sequence GTTTAATA, the binding signal was 10.8 upbm affinity estimate (log intensity, higher = more binding, comparable within an allelic series) with HOXD13 [1]; 11.8 upbm affinity estimate (log intensity, higher = more binding, comparable within an allelic series) in the experiment with HOXD13 [2]; 11.6 upbm affinity estimate (log intensity, higher = more binding, comparable within an allelic series) with HOXD13 [3].
With AGCCGGCC, the binding signal in the experiment with HOXD13 [1] is 9.49 upbm affinity estimate (log intensity, higher = more binding, comparable within an allelic series); with HOXD13 [2] it was 9.41 upbm affinity estimate (log intensity, higher = more binding, comparable within an allelic series); in the experiment with HOXD13 [3], 9.49 upbm affinity estimate (log intensity, higher = more binding, comparable within an allelic series).
GTTTATGA: the binding signal with HOXD13 [1] is 10.9 upbm affinity estimate (log intensity, higher = more binding, comparable within an allelic series); with HOXD13 [2] it was 12 upbm affinity estimate (log intensity, higher = more binding, comparable within an allelic series); in the experiment with HOXD13 [3] it was 11.8 upbm affinity estimate (log intensity, higher = more binding, comparable within an allelic series).
As to CGCCGCCC, the binding signal with HOXD13 [1] is 9.48 upbm affinity estimate (log intensity, higher = more binding, comparable within an allelic series); with HOXD13 [2], 9.53 upbm affinity estimate (log intensity, higher = more binding, comparable within an allelic series); in the experiment with HOXD13 [3], 9.6 upbm affinity estimate (log intensity, higher = more binding, comparable within an allelic series).
Regarding AGGAGGGG, the binding signal with HOXD13 [1] was 9.43 upbm affinity estimate (log intensity, higher = more binding, comparable within an allelic series); with HOXD13 [2] it was 9.61 upbm affinity estimate (log intensity, higher = more binding, comparable within an allelic series); in the experiment with HOXD13 [3] it was 9.63 upbm affinity estimate (log intensity, higher = more binding, comparable within an allelic series).
On to CTTTACGA, for which the binding signal is 10.5 upbm affinity estimate (log intensity, higher = more binding, comparable within an allelic series) with HOXD13 [1]; 11.8 upbm affinity estimate (log intensity, higher = more binding, comparable within an allelic series) in the experiment with HOXD13 [2]; 11.5 upbm affinity estimate (log intensity, higher = more binding, comparable within an allelic series) in the experiment with HOXD13 [3].
